Outcome and AC50 data for 31 compounds are collected here from PubChem BioAssay (EPA / NIEHS).

In test [1] the target is Glucocorticoid receptor (Homo sapiens) (UniProt P04150). Kind of test: ATG_GR_TRANS: Attagene TRANS-FACTORIAL HepG2 Assay for human Glucocorticoid Receptor (GR) (AID 2282978).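 Also: activators score as hits since higher reporter transcript over DMSO is fitted.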 As to conditions: HepG2 Attagene TRANS GR reporter, mRNA transcription. In outline: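 Transient MRTU transfection of HepG2 (GAL4-UAS reporters, exogenous NR-GAL4 chimeras), 24 h dosing. Readout: reporter transcript via RT-PCR + capillary electrophoresis fluorescence. Positive direction vs DMSO baseline.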

Test [2] addresses Hepatocyte nuclear factor 4-alpha (Homo sapiens) (UniProt P41235). Put plainly: ATG_HNF4a_TRANS: Attagene TRANS-FACTORIAL HepG2 Assay for human Hepatocyte Nuclear Factor 4 alpha (HNF4a) (AID 2282982). Conditions: HepG2 HNF4a transactivation reporter, mRNA readout. In short, it runs like this: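 Transfected HepG2 reporter cells are dosed for 24 h; reporter RNA is reverse-transcribed, amplified, fluorescently labelled and HpaI-digested before CE sizing. Positive-direction fit against DMSO.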

A short description of test [3]: ATG_M_32_TRANS: Attagene TRANS-FACTORIAL HepG2 Assay for M32 Transcription Factor (Internal Marker) (AID 2282984).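 Also: transcript level of a background control reporter unit measured by RT-PCR and capillary electrophoresis.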 Conditions: HepG2 Attagene TRANS M32 internal marker reporter. In outline: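 Using transiently transfected HepG2 cells exposed to test chemicals for 24 h, reporter transcripts are converted to labelled cDNA fragments and quantified by capillary electrophoresis. DMSO defines the activity baseline.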

Test [4] has as its target Transcriptional activator Myb (Homo sapiens) (UniProt P10242). Put plainly: ATG_Myb_CIS: Attagene CIS-FACTORIAL HepG2 Assay for human Myeloblastosis (Myb) Proto-Oncogene Transcription Factor (AID 2282986; active = hit-call score of the fitted dose curve at least 0.9, where 1 is the maximum; inactive = score below 0.9). As to conditions: HepG2 Attagene CIS-FACTORIAL Myb reporter transcription; actives raise or lower the signal. In outline: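 HepG2, transient MRTU transfection (cis-element promoters, endogenous TF activity), 24 h compound exposure. Readout: reporter mRNA via RT-PCR, 6-FAM labeling, HpaI digest, capillary electrophoresis. Gain/loss fit vs DMSO.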

The target of test [5] is Nuclear respiratory factor 1 (Homo sapiens) (UniProt Q16656). Put plainly: ATG_NRF1_CIS: Attagene CIS-FACTORIAL HepG2 Assay for human Nuclear Respiratory Factor 1 (NRF1) Orphan Gene (AID 2282987; active = hit-call score of the fitted dose curve at least 0.9, where 1 is the maximum; inactive = score below 0.9). As to conditions: HepG2 NRF1 cis-element reporter, Attagene multiplex; actives raise or lower the signal. In short, it runs like this:
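Endogenous NRF1-driven reporter transcription measured in transiently transfected human HepG2 liver cells. Readout: reporter mRNA by RT-PCR and capillary electrophoresis with fluorescence detection, 24 h post-dosing. Gain or loss of signal fitted relative to DMSO baseline.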

In test [6] the target is Bile acid receptor (Homo sapiens) (UniProt Q96RI1). Kind of test: ATG_FXR_TRANS: Attagene TRANS-FACTORIAL HepG2 Assay for Farnesoid X Receptor (FXR) (AID 2282979).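 Also: hits raise reporter mRNA above DMSO so AC50 marks FXR activation.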 As to conditions: HepG2 Attagene TRANS FXR-GAL4 reporter transcription. In outline:
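Chimeric FXR-GAL4 activity in transiently transfected human HepG2 liver cells is scored as induction of reporter mRNA after 24 h of dosing. Detection uses RT-PCR with fluorescent labelling and capillary electrophoresis, with DMSO serving as baseline.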

In test [7] the target is Oxysterols receptor LXR-alpha (Homo sapiens) (UniProt Q13133). Put plainly: ATG_LXRa_TRANS: Attagene TRANS-FACTORIAL HepG2 Assay for human Liver X Receptor alpha (LXRa) (AID 2282980). Conditions: HepG2 Attagene TRANS reporter, LXRa transactivation. In outline: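 Transient HepG2 transfectants, 24 h dosing, RT-PCR/CE mRNA reporter quantitation; gain-of-signal vs DMSO.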
Test [8] has as its target Oxysterols receptor LXR-beta (Homo sapiens) (UniProt P55055). Put plainly: ATG_LXRb_TRANS: Attagene TRANS-FACTORIAL HepG2 Assay for human Liver X Receptor beta (LXRb) (AID 2282981). As to conditions: HepG2 Attagene TRANS GAL4-LXRb reporter, mRNA. In outline: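 Cells: HepG2, transiently transfected with GAL4-UAS reporter units plus LXRb-Gal4 fusion. Treatment: 24 h. Detection: reporter mRNA by RT-PCR, 6-FAM labelling, HpaI digestion, capillary electrophoresis.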

The target in test [9] is Nuclear receptor subfamily 4 group A member 2 (Homo sapiens) (UniProt P43354). Kind of test: ATG_NURR1_TRANS: Attagene TRANS-FACTORIAL HepG2 Assay for human Nuclear Receptor Related Protein 1 (NURR1) (AID 2282985). Conditions: HepG2 Attagene TRANS reporter, mRNA readout. In outline:
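Cells: HepG2, transiently transfected. Exposure: 24 h. Detection: fluorescence of labelled RT-PCR products separated by capillary electrophoresis; upward fit versus DMSO.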

Test [10] is described as follows: ATG_M_06_TRANS: Attagene TRANS-FACTORIAL HepG2 Assay for M06 Transcription Factor (Internal Marker) (AID 2282983). As to conditions: HepG2 Attagene TRANS M06 internal marker reporter. In outline: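 Measured by capillary electrophoresis of fluorescently labelled RT-PCR products, this endpoint reflects reporter mRNA in HepG2 cells harbouring exogenous NR-GAL4 reporter constructs after 24 h exposure, with DMSO as baseline.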

SMILES strings stand for the structures. Inconclusive results are not listed. Activity calls are given as the source filed them. The calls were made as follows, unless noted: active = hit-call score of the fitted dose curve at least 0.9, where 1 is the maximum; inconclusive = response in the unintended direction; inactive = score below 0.9.

Chain of Bile acid receptor (Homo sapiens) (Q96RI1 whole entry, looked up, the tested form may be a part): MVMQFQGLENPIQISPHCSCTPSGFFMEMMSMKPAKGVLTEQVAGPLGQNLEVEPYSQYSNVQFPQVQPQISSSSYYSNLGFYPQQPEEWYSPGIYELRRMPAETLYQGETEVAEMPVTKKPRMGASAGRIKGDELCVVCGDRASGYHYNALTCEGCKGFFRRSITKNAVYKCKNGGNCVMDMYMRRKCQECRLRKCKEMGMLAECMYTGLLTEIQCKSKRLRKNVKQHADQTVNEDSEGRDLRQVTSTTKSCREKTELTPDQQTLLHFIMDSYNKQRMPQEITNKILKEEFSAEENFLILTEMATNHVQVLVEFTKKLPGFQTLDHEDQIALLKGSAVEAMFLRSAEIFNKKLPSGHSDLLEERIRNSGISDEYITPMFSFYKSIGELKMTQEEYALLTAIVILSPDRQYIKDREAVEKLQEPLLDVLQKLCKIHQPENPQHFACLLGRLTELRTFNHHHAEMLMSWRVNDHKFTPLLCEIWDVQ
Chain of Nuclear respiratory factor 1 (Homo sapiens) (Q16656 whole entry, looked up): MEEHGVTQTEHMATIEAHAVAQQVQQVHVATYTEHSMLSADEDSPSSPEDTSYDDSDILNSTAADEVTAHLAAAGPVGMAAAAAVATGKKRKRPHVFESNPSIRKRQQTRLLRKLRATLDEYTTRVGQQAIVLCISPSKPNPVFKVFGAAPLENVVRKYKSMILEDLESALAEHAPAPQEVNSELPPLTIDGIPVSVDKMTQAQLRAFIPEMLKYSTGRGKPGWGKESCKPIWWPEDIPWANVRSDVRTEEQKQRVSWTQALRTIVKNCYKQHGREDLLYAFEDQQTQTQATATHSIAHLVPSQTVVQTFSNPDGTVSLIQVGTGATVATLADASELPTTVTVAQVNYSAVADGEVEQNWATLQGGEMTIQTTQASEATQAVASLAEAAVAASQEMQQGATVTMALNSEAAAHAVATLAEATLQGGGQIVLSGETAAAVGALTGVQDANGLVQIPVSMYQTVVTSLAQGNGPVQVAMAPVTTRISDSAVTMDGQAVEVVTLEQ
Chain of Glucocorticoid receptor (Homo sapiens) (P04150 whole entry, looked up, the tested form may be a part): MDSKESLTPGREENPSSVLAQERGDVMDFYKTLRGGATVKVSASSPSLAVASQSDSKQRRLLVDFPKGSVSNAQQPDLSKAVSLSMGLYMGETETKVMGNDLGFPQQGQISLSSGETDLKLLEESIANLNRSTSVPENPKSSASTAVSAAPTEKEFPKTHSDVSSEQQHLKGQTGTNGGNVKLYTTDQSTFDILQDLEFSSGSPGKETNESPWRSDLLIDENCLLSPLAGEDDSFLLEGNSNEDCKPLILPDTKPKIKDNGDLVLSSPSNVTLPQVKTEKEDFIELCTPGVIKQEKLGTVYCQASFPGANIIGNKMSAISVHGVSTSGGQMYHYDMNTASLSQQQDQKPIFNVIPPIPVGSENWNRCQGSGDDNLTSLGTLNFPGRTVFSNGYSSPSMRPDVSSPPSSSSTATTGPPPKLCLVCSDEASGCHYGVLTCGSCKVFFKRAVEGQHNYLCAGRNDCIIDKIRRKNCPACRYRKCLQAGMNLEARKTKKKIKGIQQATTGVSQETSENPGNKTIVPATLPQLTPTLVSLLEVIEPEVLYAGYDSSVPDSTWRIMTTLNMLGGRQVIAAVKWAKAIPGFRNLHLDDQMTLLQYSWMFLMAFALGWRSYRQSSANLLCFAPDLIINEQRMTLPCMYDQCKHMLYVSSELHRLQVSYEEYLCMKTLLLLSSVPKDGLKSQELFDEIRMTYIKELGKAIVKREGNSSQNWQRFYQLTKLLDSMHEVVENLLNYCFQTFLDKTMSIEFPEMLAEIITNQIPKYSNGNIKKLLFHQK
Chain of Nuclear receptor subfamily 4 group A member 2 (Homo sapiens) (P43354 whole entry, looked up): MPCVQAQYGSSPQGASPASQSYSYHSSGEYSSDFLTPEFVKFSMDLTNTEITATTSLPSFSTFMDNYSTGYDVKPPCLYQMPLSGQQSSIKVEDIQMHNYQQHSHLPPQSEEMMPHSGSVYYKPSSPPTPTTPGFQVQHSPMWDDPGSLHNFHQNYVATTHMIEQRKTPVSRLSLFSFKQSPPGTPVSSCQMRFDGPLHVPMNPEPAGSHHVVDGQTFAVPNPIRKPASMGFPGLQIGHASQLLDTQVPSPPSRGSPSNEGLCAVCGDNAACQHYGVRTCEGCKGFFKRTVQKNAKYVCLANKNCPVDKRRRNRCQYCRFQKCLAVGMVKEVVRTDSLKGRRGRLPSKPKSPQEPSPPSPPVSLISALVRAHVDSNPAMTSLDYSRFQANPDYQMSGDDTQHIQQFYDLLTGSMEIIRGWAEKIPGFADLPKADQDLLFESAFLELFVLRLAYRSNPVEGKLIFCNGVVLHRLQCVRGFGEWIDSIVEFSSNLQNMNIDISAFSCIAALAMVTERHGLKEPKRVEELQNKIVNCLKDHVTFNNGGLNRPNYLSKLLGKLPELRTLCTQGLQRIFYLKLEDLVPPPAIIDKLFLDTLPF
Chain of Hepatocyte nuclear factor 4-alpha (Homo sapiens) (P41235 whole entry, looked up): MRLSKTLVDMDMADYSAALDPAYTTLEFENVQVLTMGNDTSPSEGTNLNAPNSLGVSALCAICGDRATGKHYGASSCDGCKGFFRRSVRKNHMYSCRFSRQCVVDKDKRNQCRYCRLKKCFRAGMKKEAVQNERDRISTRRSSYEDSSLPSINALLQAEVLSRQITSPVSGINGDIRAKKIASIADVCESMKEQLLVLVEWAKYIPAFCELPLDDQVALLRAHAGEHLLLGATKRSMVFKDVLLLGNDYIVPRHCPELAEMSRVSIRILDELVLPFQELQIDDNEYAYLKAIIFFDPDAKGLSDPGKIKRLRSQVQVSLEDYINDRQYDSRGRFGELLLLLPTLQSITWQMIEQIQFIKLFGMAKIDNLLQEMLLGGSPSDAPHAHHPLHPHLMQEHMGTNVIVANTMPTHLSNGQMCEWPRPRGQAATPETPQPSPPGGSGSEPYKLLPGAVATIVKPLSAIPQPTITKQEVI
Chain of Oxysterols receptor LXR-alpha (Homo sapiens) (Q13133 whole entry, looked up, the tested form may be a part): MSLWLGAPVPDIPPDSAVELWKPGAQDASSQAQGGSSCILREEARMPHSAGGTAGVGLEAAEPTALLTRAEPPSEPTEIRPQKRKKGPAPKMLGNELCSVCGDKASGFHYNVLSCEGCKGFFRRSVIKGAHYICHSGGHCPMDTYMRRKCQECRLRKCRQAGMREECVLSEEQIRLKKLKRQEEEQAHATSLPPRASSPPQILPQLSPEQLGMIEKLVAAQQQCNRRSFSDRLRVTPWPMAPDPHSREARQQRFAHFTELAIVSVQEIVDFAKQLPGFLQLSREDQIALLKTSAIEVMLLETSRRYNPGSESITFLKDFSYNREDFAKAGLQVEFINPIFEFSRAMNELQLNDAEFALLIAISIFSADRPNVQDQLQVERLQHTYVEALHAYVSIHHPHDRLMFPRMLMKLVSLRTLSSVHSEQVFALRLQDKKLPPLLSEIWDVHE
Chain of Oxysterols receptor LXR-beta (Homo sapiens) (P55055 whole entry, looked up, the tested form may be a part): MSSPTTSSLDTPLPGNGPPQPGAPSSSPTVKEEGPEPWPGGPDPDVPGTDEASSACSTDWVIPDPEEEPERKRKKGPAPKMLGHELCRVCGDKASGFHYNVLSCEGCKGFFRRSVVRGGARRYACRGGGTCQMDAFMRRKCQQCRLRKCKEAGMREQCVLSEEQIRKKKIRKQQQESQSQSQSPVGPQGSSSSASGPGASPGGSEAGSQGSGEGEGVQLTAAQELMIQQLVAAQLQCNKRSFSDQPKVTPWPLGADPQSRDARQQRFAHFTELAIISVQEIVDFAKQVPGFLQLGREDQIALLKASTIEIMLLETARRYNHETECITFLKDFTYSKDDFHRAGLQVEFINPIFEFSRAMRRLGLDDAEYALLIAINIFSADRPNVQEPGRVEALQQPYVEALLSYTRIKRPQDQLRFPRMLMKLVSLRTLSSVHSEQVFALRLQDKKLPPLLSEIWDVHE
Chain of Transcriptional activator Myb (Homo sapiens) (P10242 whole entry, looked up): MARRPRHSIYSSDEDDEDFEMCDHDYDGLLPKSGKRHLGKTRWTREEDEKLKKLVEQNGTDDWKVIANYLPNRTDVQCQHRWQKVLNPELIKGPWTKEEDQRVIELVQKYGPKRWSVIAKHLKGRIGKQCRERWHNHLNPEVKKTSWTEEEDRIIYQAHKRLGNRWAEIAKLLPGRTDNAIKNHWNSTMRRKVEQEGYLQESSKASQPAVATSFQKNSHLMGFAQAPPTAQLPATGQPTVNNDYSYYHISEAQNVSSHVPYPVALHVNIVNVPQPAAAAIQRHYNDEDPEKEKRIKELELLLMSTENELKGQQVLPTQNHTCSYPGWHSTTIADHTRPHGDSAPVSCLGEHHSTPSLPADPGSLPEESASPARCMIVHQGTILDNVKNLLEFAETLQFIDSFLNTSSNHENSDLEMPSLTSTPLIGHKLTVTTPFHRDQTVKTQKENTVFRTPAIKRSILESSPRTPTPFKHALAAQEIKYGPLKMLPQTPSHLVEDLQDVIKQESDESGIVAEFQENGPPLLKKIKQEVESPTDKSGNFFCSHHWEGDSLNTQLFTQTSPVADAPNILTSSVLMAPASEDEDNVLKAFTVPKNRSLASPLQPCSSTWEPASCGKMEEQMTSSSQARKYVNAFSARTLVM

Consider `NC(=O)C1CO1` (configuration not stated), for which the outcome in [1], in [2], in test [3], in [4] and in test [5] was inactive.

For `CCCCCCCCCCCCCCCC[N+](C)(C)CC`, the call in [6], in [7], in [8], in [3], in [9] and in test [4] was inactive. Besides, the concentration at half-maximal activity (AC50) – broadly, the midpoint of the concentration-response curve, whichever way the signal moves – in test [2] was 11 µM (active); in test [5] it was 9.68 µM (active).

For the compound `C=C1C2CCC(C2)C1(C)C` (configuration not stated), the compound was classed as inactive in test [1], in test [9], in test [4] and in [5].

As to `COC(=O)c1cc(Cl)ccc1[N+](=O)[O-]`, the result in test [1], in test [10], in test [3] and in test [5] was inactive.

In the case of `CCCCC(CC)COC(=O)c1ccccc1` (configuration not stated), the outcome in test [1], in test [3], in test [9], in test [4] and in test [5] was inactive.

For the compound `O=c1[nH]c(=O)c2[nH]c(=O)[nH]c2[nH]1`, the compound was called inactive in [1], in [10], in test [9], in test [4] and in test [5].

For `OC1CCCCCCCCCCC1`, the outcome in test [1], in test [4] and in test [5] was inactive.

On to `O=Nc1ccc(O)cc1`, for which the result in test [1], in test [2], in test [3], in [9], in test [4] and in [5] was inactive.

For the compound `CCCCCc1ccc(Cl)cc1`, the call in test [1], in test [9], in test [4] and in [5] was inactive.

As to `O=C1CCCCCCCCCCC(=O)OCCO1`, the result in test [1], in [10], in test [4] and in test [5] was inactive.

On to `O=[N+]([O-])c1ccc(CO)cc1`, for which the outcome in [1], in [10], in test [3], in test [9], in [4] and in test [5] was inactive.

For the compound `CCC(CC)C(=O)O`, the compound was called inactive in test [1], in test [2], in test [4] and in test [5].

Consider `O=c1c2ccccc2oc2ccccc12`, for which the compound was called inactive in test [1], in [2], in test [4] and in test [5].

For the compound `O=C(Nc1cccc(C(F)(F)F)c1)c1cc(Br)cc(Br)c1O`, the compound was called inactive in test [1], in test [2], in [10], in test [3], in test [9] and in [4]. The AC50 in test [5] was 172 µM (active).

In the case of `CCCCCCCC/C=C\CCCCCCCC(=O)OCCO`, the compound was classed as inactive in test [1], in test [2], in test [10], in test [3], in test [9] and in test [4]. Moreover, the compound was called inactive in [5].

Consider `CO[Si](CCC1CCC2OC2C1)(OC)OC` (configuration not stated), for which the result in test [1], in test [3], in [4] and in test [5] was inactive.

`CC(C)=CCCC(C)C=O` (configuration not stated): the result in test [6], in test [7], in test [8], in test [2], in test [3] and in test [9] was inactive. Besides, the call in test [5] was inactive.

As for `CCCCCCCCC(=O)OCC`, the outcome in test [1], in [2], in test [3], in [9] and in test [4] was inactive.

Turning to `O=C1CC2CC1C1CCCC21` (configuration not stated), the call in [1], in [3], in test [4] and in [5] was inactive.

Turning to `c1cc(C(c2ccc(OCC3CO3)cc2)C(c2ccc(OCC3CO3)cc2)c2ccc(OCC3CO3)cc2)ccc1OCC1CO1` (configuration not stated), the outcome in test [1], in test [10], in test [3], in test [4] and in [5] was inactive.

With `C=C(C)C(=O)OCCOc1ccccc1`, the compound was called inactive in test [1], in test [2], in test [10], in test [9], in test [4] and in test [5].

With `O=S(=O)(O)c1cc(S(=O)(=O)O)c2ccc3c(S(=O)(=O)O)cc(S(=O)(=O)O)c4ccc1c2c43`, the compound was called inactive in test [6], in test [7], in test [8], in test [2], in test [3] and in test [9]. The compound was classed as inactive in test [4] and in test [5].

Turning to `CCCCC(CC)COCC1CO1` (configuration not stated), the result in [1], in test [2], in test [10], in test [3], in test [4] and in test [5] was inactive.

For `CC(C)(C)C(=O)C=Cc1ccc(Cl)cc1`, the compound was classed as inactive in test [6], in test [8], in [3], in [9], in [4] and in [5]. For the same compound, the half-maximal activity concentration (AC50) in test [7] was 26.1 µM (active).

`Cc1ccc(N)c([N+](=O)[O-])c1`: the call in [1], in test [2] and in test [5] was inactive.

For `CC(=O)OCC(C)OC(C)=O` (configuration not stated), the outcome in [6], in [7], in test [8], in test [2], in [10] and in test [3] was inactive. In addition, the compound was called inactive in [4] and in test [5].

As for `CCCCCCCCCCCSCC(=O)O`, the compound was classed as inactive in [1], in test [10], in test [3] and in test [4]. Moreover, the values for the half-maximal activity concentration (AC50) in [9] and in [5] were 23 µM (active) and 77.7 µM (active), respectively.

Consider `c1ccc2c(c1)ccc1ncccc12`, for which the call in test [1], in test [2], in [9], in test [4] and in [5] was inactive.

Consider `OCCNCc1ccccc1`, for which the compound was called inactive in test [1], in test [3], in [4] and in test [5].

As for `C(=CC=Nc1ccccc1)C=CNc1ccccc1`, the outcome in test [6], in test [7], in test [8], in test [2], in test [3] and in test [9] was inactive. In addition, the compound was classed as inactive in [4] and in test [5].

As for `SCCc1cnccn1`, the compound was classed as inactive in [1], in test [2], in test [9], in test [4] and in [5].
